From PubChem BioAssay
A selection follows.
aSyn 5UTR act = Activators via SNCA 5'UTR binding, MLPCN; alpha-synuclein 5'UTR reporter, activators screen; activity score, % (tested at 7.5 µM), hits read low; 300,000 tested, 7.1% active; AID 1814, 2009; in the data active means activity score below about -60%
Numbers stand for hits; – = inactive.

SMILES | aSyn 5UTR act
O=C1/C(=C/c2cccnc2)Oc2cc(OS(=O)(=O)c3ccccc3)ccc21 | -82
COc1cc(OC)cc(C(=O)NCC(=O)Nc2ccc(-c3ccccc3)cc2)c1 | -195
O=C(Nc1ccc(-c2cn3ccsc3n2)cc1)C1CCCC1 | -95.1
NNc1ccc(Cl)c(C(=O)O)c1 | -180
CSc1cccc(CN(C)C(=O)C2CCC(=O)N(CCCN3CCCC3=O)C2)c1 (centres undefined) | -73
O=C(Nc1ccc2c(c1)OCCO2)c1cccc(S(=O)(=O)N2CCOCC2)c1 | -88
c1ccc2nc3c(nc2c1)c1ccccc1n3CCN1CCOCC1 | -80.3
CN(C)/C=N/c1cnc(C(=O)c2ccc(Cl)cc2)n1C | -202
O=C(Nc1ccn(Cc2ccccc2)n1)c1ccc(F)cc1 | -120.1
O=C1c2ccccc2S(=O)(=O)N1Cc1nc2ccccc2s1 | –
O=C(OCCN1C(=O)c2cccc3c(N4CCOCC4)ccc(c23)C1=O)c1ccc(Cl)cc1Cl | –
O=C(Nc1cccs1)Nc1ccccc1Br | -89.4
ClC1(Cl)CC1CSc1nc2ccccc2[nH]1 (centres undefined) | -77
CCC(=O)Nc1sc(C(=O)Nc2ccccc2F)c(C)c1C(=O)OC | -64
COc1ccc(N=Nc2ccc(N)nc2N)cc1 | -68.2
Cc1ccccc1N=C1Nc2ccccc2CS1 | -134
Cc1ccc(C(=O)Nc2ncccc2S(=O)(=O)c2ccccc2)cc1 | -154
COc1cc(OC)c(OC)cc1CN1CCCC(C(=O)c2ccccc2SC)C1 (centres undefined) | –
CSc1nc(/C=C2\C=Nc3ccccc32)c(O)n1C | -152
O=C(/C=C/c1cc(Br)ccc1F)Nc1cccnc1 | -118
CN1CCSc2ccc(C(=O)Nc3cc(F)ccc3F)cc21 | -98
N#Cc1c(NC(=O)c2cnccn2)sc2c1CCCC2 | -128
Cc1ccc(OCc2cc(C(=O)N3CCC(c4ccccc4Cl)C3)no2)cc1C (centres undefined) | -165
COC(=O)c1[nH]c2ccc(F)cc2c1NS(=O)(=O)c1ccc(OC)cc1 | –
CC1(C)Cc2c(sc(NC(=O)Nc3ccccc3)c2C(N)=O)CO1 | -158
SMILES | aSyn 5UTR act
O=C(NCCc1ccccc1)c1ccc(Br)o1 | -93
CC(C)CNC(=O)C1CCN(Cc2ccc(OCc3ccccc3)cc2)CC1 | -95
COc1ccc(-c2csc(Nc3ccccc3)[n+]2Cc2ccccc2)cc1 | -95.1
O=c1c2ccccc2c(C=Nc2ccc(O)cc2)c(O)n1Cc1ccccc1 | -110.7
Cc1cc(C(=O)N/N=C/c2cc(Br)ccc2OC(=O)c2ccc(Br)cc2)n[nH]1 | –
CS(=O)(=O)c1ccc(C(=O)Nc2ccc(-c3nc4ccccc4[nH]3)cc2)cc1 | -67
Cc1ccc(NC(=O)Cc2cccs2)cc1Cl | -116
O=C(NC(C(=O)c1ccccc1)N1CCOCC1)c1ccccc1 (centres undefined) | -67
CCn1c(C)nc2cc(C(=O)OC(C(F)(F)C(F)F)C(F)(F)C(F)F)ccc21 | -73
Cc1cc(C)nc(SC/C=C/c2ccccc2)n1 | -89.0
Cc1cc(C2=NNC(=NC3CC3)SC2)c(C)n1-c1ccccc1F | –
O=C(NC(=S)Nc1ccccc1Cl)c1ccco1 | -112
CCCNC(=O)c1oc2ccc3c(c2c1C)C(=O)CC(C)(C)O3 | -89
N#Cc1ccc(N2CCc3ccccc3C2)c([N+](=O)[O-])c1 | –
O=C(CSc1nc2cc(Cl)ccc2o1)Nc1ccc(N2CCOCC2)cc1 | -133
CNC(=O)c1csc(-c2ccc(C)cc2)n1 | -80.8
CC(=O)n1cc(/C=N/NC(=O)c2ccc(Cl)cc2)c2ccccc21 | -69
CN(CC(=O)N1CCc2ccccc21)S(=O)(=O)c1cccs1 | -130
Cc1ccc(Nc2nc(/N=C/N(C)C)n[nH]2)cc1C | -79
O=C(Nc1ccc(Oc2c(F)c(F)c(F)c(F)c2F)cc1)OC1CCN2Cc3ccccc3N=C12 (centres undefined) | –
O=C(/C=C/c1ccccc1)Nc1cccc(C(=O)O)c1 | –
N#C/C(=C\Nc1ccccc1O)c1nc2ccccc2o1 | -112
CC1=C/C(=C(/c2cc(C)c(O)c(Br)c2)c2ccccc2S(=O)(=O)O)C=C(Br)C1=O | –
O=c1c(-c2ccc(Cl)cc2)cnc2n1CCS2 | -83.5
Cc1ccc(O)c(/C=N/NC(=O)Cc2ccc(Cl)cc2)c1 | –
SMILES | aSyn 5UTR act
COc1ccccc1Nc1nc(NCC(C)C)nc(N)c1[N+](=O)[O-] | –
COc1nc(-c2ccccc2)ccc1-c1noc(-c2ccco2)n1 | -168
CCOC(=O)c1ccc(-c2ccc3c(c2)CCC3)nc1C | -99
CN(C)c1ccc(NC(=O)/C=C/c2ccccc2Cl)cc1 | -161.1
Nc1cnc(-c2ccccc2)nc1Cl | -63
Cc1ccc(OCC(=O)Nc2cccc(C)n2)c(C)c1 | -137
NC(=O)c1c(NC(=O)c2ccc([N+](=O)[O-])o2)sc2c1CCCC2 | –
Cc1ccc(-c2nnc(N(C)C(=O)c3ccncc3)s2)cn1 | -77.4
CCOc1ccc(Nc2ccc([N+](=O)[O-])c3nonc23)cc1 | -123
COc1ccc(-c2cn3cc(Cl)ccc3n2)cc1OC | -239
C=CCNC(=S)Nc1c(C(=O)OC)[nH]c2cc(OC)ccc12 | -90.8
O=C(N/N=C/C=C\c1ccccc1[N+](=O)[O-])c1cc(-c2ccc3ccccc3c2)n[nH]1 | -88
COc1ccc(C(=O)NC(=S)Nc2ccccc2F)cc1 | -198.8
Fc1ccc(-c2ncc3ccccn23)cc1 | -101
O=C(NC1CCCCCCC1)c1c(O)c2ccccc2[nH]c1=O | -99
O=C(NCCO)c1ccc(CSc2nc3ccccc3[nH]2)cc1 | -66.1
Cc1cc(C(=O)Nc2cccc(C(=O)O)c2)oc1C | –
COC(=O)C[C@](O)(CCCC(C)(C)O)C(=O)O[C@@H]1C(OC)=C[C@]23CCCN2CCc2cc4c(cc2[C@H]13)OCO4 | –
Cc1ccc(-n2c([S-])c(C(=O)Nc3ccc(OC(F)F)cc3)[n+]3ccc(C(=O)NCCO)cc23)cc1C | -72
Cc1nc2ccc(NC(=O)Cc3c(F)cccc3Cl)cc2s1 | -126
CCOc1cccc(-c2nnc3n2N=C(c2cc(OC)ccc2OC)CS3)c1 | –
O=C(NNC(=S)Nc1ccc(F)cc1F)c1ccco1 | -109
CN(C(=O)c1cccnc1)c1nnc(-c2ccccn2)s1 | -97.9
CC(O)CNc1nc2sc3c(c2c(=O)n1Cc1ccco1)CCCCC3 (centres undefined) | -102.6
COc1ccc(C(CC(=O)c2ccccc2)S(=O)(=O)c2ccc(C)cc2)cc1 (centres undefined) | -186.1
SMILES | aSyn 5UTR act
CCOC(=O)c1ccc(NC(=O)c2cc3ccccc3o2)cc1 | -152
O=C(COc1ccc(Br)cc1CO)Nc1ccccc1 | -107
CC(C)C(=O)Nc1ccc(NC(=O)c2cc3ccccc3o2)cc1 | -90
COc1ccc(-n2nc3cc(N)c(Br)cc3n2)cc1 | -164
COC(=O)c1ccc(NC(=O)Nc2ccc(F)cc2)cc1 | -141
N#Cc1c(N2CCOCC2)nsc1-c1ccccc1 | -68
CC(=O)N(C(C)=O)c1ncc2c([nH]c3ccccc32)c1C#N | –
CCc1ccc(C(=O)NC2CCCCC2)s1 | -81.8
Cc1c(C(=O)N2CCc3ccccc3C2)oc2ccccc12 | -98.0
Nc1ccccc1C(=O)N/N=C1\C2CN3CCN(C2)CC1(c1ccccc1)C3 | -91.9
CCCC(=O)n1nc(-c2ccc(Cl)cc2)nc1SC | -84
CCc1nnc(NC(=O)c2oc3cc(C)c(C)cc3c2C)s1 | -102.0
